According to PubChem BioAssay AID1022 (Emory University Molecular Libraries Screening Center, 2008):
The campaign covered roughly 220,000 compounds. About 3,300 (1.5%) were called active. Shown is part of a subset that was picked to be rich in actives. Values without a mark were called inactive.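 How the source made its calls: active means compounds that cut the protein-peptide binding signal by more than 50% relative to plate controls in a single-dose test; inactive means the rest.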

What follows are molecules tested against Induced myeloid leukemia cell differentiation protein Mcl-1 (Homo sapiens) (UniProt Q07820) (assay: Mcl-1/Noxa binding inhibitors, primary screen, biochemical, TR-FRET, 1536-well (AID 1022;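 further: His-tagged Mcl-1 with rhodamine Noxa BH3 peptide and terbium anti-His antibody; 0% = Mcl-1 plus Noxa peptide wells and 100% = peptide-only wells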)). Conditions: TR-FRET Mcl-1/Noxa peptide binding, 2 h; at 21.7 µM; hits give high values.
Sequence of Induced myeloid leukemia cell differentiation protein Mcl-1 (Homo sapiens) (Q07820 whole entry, looked up): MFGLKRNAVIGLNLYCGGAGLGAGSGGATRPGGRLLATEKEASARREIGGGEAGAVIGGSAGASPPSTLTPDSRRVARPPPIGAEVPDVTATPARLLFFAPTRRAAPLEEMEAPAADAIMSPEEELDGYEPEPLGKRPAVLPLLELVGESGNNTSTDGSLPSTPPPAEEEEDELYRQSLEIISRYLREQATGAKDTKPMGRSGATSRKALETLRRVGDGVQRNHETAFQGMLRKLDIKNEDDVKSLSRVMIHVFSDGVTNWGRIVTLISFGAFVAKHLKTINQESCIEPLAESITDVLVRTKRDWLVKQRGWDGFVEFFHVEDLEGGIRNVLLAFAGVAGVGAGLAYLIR
Work on `O=C(Cc1ccccc1)NCc1ccc(F)cc1` yielded an inhibition of -0.05%.
For `COc1ccc(S(=O)(=O)N(CC(=O)N/N=C/c2ccccc2C(=O)O)c2ccccc2OC)cc1`, the inhibition was 12.8%.
`CC(=O)N1C(=O)/C(=C2\SC(=S)N(NC(=O)c3ccc(O)cc3)C2=O)c2ccccc21` was tested, and the inhibition was 94.5% (active).
`COC(=O)c1nc(NC(=O)c2ccc(F)cc2)n[nH]1` gave an inhibition of -6.78%.
`C=CCSC(CC)(CC)C(N)=O` gave an inhibition of -9.07%.
`CN(C)/C=C(/C(=O)c1ccc(Cl)c(Cl)c1)c1nnnn1-c1ccccc1` was tested, and the inhibition was -12.2%.
`COc1ccc(Cn2c(O)c(/C=C3/C=CC=N3)c(=O)[nH]c2=O)cc1` showed an inhibition of 25%.
`CC(C)c1ccc(Nc2nnc(SCC(=O)c3nnc(-c4ccccc4)o3)s2)cc1` was tested, and the inhibition was 104% (active).
For `CC(C)(C)c1cc(C(=O)NN)n(Cc2ccc(Cl)cc2Cl)n1`, the inhibition was -5.62%.
For `COC(=O)c1cn(C(=O)c2ccc(Cl)cc2)c2ccccc12`, the inhibition was -1.27%.
`Cc1ccccc1N1CCN(Cc2nc(Cc3ccccc3F)no2)CC1` gave an inhibition of 9.66%.
With `Cc1cc(OCC(=O)NC2CCN(C)CC2)ccc1[N+](=O)[O-]` the inhibition was 55.3% (active).
Work on `O=C(C1=C(O)C(=O)N(CCOCCO)C1c1ccccn1)c1cccs1` (centres undefined) yielded an inhibition of 11.8%.
In the case of `CCN(CC)CCCNC(=O)c1ccc2c(=O)n(Cc3ccc4c(c3)OCO4)c(=S)[nH]c2c1`, the inhibition is reported as 25.2%.
`COc1ccc(NC(=S)Nc2ccccc2Cl)cn1` gave an inhibition of 16.9%.
With `O=C(N/N=C/c1ccco1)c1csc2c1CCCC2` the inhibition was 5.75%.
`O=c1[nH]c(=S)[nH]c2[nH]c(=S)[nH]c12` was tested, and the inhibition was 95.1% (active).
Molecule `CCCCSc1nnc2c(n1)OC=Nc1ccccc1-2` has an inhibition of 12.5%.
`Brc1ccc(-c2nnc(-c3ccccc3)o2)o1` showed an inhibition of 8.68%.
`O=C(Nc1ccc(F)cc1)N1CCN(c2ccc(F)cc2)CC1` showed an inhibition of -20.8%.
In the case of `Cc1nnc(Nc2ccccc2F)s1`, the inhibition is reported as -14.1%.
For `COc1cc(/C=N\Nc2nc(-c3cccs3)c(NC(C)=O)s2)ccc1O`, the inhibition was 95.2% (active).
Molecule `CSC1=NCCN1C(=O)Cc1cccc2ccccc12` has an inhibition of -0.87%.
`O=C(NCCCc1ccccc1)C1CCC(CNc2c(N3CCCCC3)c(=O)c2=O)CC1` (centres undefined) was tested, and the inhibition was -3.38%.
`C=CCN1CC(C)/C(=N\O)CC1C` (centres undefined) showed an inhibition of 9.5%.
`COc1ccc(NC(=S)NCC2CCN(c3ccc(OC)cc3)C2)cc1` (centres undefined) was tested, and the inhibition was 67.3% (active).
`CC(=O)c1c(C)[nH]c(=S)c(C#N)c1-c1ccc(F)cc1` was tested, and the inhibition was -4.64%.
